High-throughput results (PubChem BioAssay)
HttQ103 aggreg = inhibitors of mutant huntingtin aggregate formation in PC12 cells; PC12 HttQ103-GFP aggregates, Acumen cytometry, 40 h; Potency, µM (doses to about 46.1 µM), for the others: top-dose activity change, negative = inhibition, most hits filed as inhibitors; AID 1688; actives 1.1% (n = 220,000); note: potency is the fitted concentration of half-maximal effect; % is set by controls: 0 for no effect and ±100 for the full control effect; nearly all actives have a fitted effect of over 60% in size
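Aggregates are detected as GFP objects 1–25 µm with signal 6 STDEV over background in lysates of induced PC12 cells. These carry Huntingtin exon 1 with 103 glutamines fused to GFP under an ecdysone promoter; compounds titrated.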
HTT cytoprotect = protects HTT-Q103 PC12 cells, measured by ATP; PC12 HTT-Q103 induced, cytoprotection, ATP luminescence, 40 h; Potency, µM (series often up to 56.4 µM), for the others: cytoprotection (ATP increase), actives largely listed as activators; actives 0.14% (n = 230,000); AID 1471; note: potency is the fitted concentration of half-maximal effect; % of control where 0% means no effect; nearly all actives have a fitted effect of over 45% in size
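Readout: ATPlite luminescence (ATP level). Model: stable PC12, inducible Htt exon1 Q103-GFP. Inducer: tebufenozide, 100 nM final. Compounds: dose series. No G418 in medium.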
PNC assembly inh = inhibitors of perinucleolar compartment assembly; PC3M PTB-GFP, PNC prevalence imaging, 16 h; stronger effect = lower value; AID 2417; activity change (PNC), negative = inhibition, % at 10 µM; actives 3.1% (n = 140,000);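 active = readout at or below -70, meaning at least 70% loss of cells showing the perinucleolar compartment, a nuclear body marking cancer cells; inconclusive = readout between -30 and a set limit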;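 note: plate controls were DMSO wells for no effect and camptothecin positive control wells for full effect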
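PC3M cells stably expressing PTB-GFP, 750–1000 cells/well, treated 16 h at 37 °C with compound (23 nl of library stock), in duplicate. After paraformaldehyde fixation and Hoechst stain, imaged at 20x; PNC prevalence scored by image analysis.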
GoLoco inh red = RGS12 GoLoco-Gai1 interaction inhibition | Gai1:RGS12 GoLoco peptide FP, rhodamine, 10 min | Potency, µM (top dose mostly 61.6 µM), for the others: at the top dose activity, negative = inhibition, usual class: inhibitors | actives 0.44% (n = 230,000) | AID 880; active = well fitted inhibition curve with a large enough effect, not every such curve was filed as active; inactive = no such curve, though single readings can be large or run the other way; note: potency is the fitted concentration of half-maximal effect; % is set by controls: 0 for no effect and ±100 for the full control effect; nearly all actives have a fitted effect of over 30% in size
Target sequence (P63096 whole entry, looked up): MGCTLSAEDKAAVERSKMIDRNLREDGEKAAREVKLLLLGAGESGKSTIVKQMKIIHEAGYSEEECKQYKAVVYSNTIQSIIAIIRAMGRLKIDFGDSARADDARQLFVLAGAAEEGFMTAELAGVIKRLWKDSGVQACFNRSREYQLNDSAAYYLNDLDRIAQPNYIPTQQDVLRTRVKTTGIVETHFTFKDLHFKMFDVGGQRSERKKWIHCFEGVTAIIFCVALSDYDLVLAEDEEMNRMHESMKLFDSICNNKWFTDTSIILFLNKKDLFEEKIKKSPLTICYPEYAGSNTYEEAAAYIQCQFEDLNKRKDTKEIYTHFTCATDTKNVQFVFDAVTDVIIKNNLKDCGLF
ALDH1A1 block = ALDH1A1 (human) enzyme inhibition | P00352 | Purified ALDH1A1, NADH fluorescence, propionaldehyde substrate | Potency, µM (highest dose often 75.3 µM), for inactives: at the highest dose activity, negative = inhibition, most hits filed as inhibitors | actives 7.3% (n = 220,000); active = well fitted inhibition curve with a large enough effect, not every such curve was filed as active; inconclusive = small, poorly fitted or top-dose-only effect, or another doubt; inactive = no such curve, though single readings can be large or run the other way;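 note: potency is the fitted concentration of half-maximal effect; plate controls were no enzyme wells and a reference inhibitor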
HPGD block = HPGD (human) dehydrogenase inhibition. purified HPGD, NADH fluorescence kinetic, PGE2 substrate. P15428. Potency, µM, inactives show at the top dose activity change, negative = inhibition, most hits filed as inhibitors. AID 894. actives 4.3% (n = 150,000); active = well fitted inhibition curve with a large enough effect, not every such curve was filed as active; inconclusive = small, poorly fitted or top-dose-only effect, or another doubt; inactive = no such curve, though single readings can be large or run the other way; note: potency is the fitted concentration of half-maximal effect; % is set by controls: 0 for no effect and ±100 for the full control effect
Target sequence (P15428 whole entry, looked up): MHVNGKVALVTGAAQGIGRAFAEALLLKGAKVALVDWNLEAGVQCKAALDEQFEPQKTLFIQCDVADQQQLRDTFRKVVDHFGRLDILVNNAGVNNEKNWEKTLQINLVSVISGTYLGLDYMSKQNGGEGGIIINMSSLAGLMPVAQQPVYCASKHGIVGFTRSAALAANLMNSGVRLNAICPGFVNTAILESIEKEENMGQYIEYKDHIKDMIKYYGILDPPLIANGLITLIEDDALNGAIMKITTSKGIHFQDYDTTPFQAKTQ
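NADH formation kinetics: reaction with 30 uM PGE2 and 1 mM NAD+ (final), 20 nM enzyme, Tris-HCl pH 8 with Tween 20, after 15 min compound preincubation at room temperature. Fluorescence change, last versus first of five reads.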
* hit, by the source's call; ? = inconclusive; . = not tested or not shown; [ ] = another dose, or the depositor's remark. Compounds with a hit are over-represented: about 11% of the library has one in this group of screens. Unless noted, calls come from the whole dose curve; as a rule, active = well fitted curve in the direction sought with a large enough effect; inconclusive = small, poorly fitted or top-dose-only effect, or another doubt; inactive = no such curve, though single readings can be large; an effect the other way counts as inactive or inconclusive.

SMILES	HttQ103 aggreg	HTT cytoprotect	PNC assembly inh	GoLoco inh red	ALDH1A1 block	HPGD block
O=c1[nH]c2c(s1)C(c1ccco1)C1C3CCC(C3)C1S2 (stereo not given)	-1.6%[9.22 µM]	15.0%	?	40.0%	12.6µM*	-28.1%
COC(=O)CNC(=O)COC(=O)C(Cc1ccccc1)NC(=O)c1ccco1 (stereo not given)	5.9%	-12.0%	-115.1*	9.7%	?	-4.1%
Cc1cc(C)c(C#N)c(SCC(O)CS(=O)(=O)Cc2ccccc2)n1 (stereo not given)	0.4%	-5.1%[0.074 µM]	44.6	1.2%	28.2µM*	-17.8%
Cn1cc(Br)c(C(=O)n2cc(Br)cn2)n1	-0.3%[9.22 µM]	-2.8%[10 µM]	.	15.6%	-4.0%	.
CN(C)Cc1ccccc1-c1cncnc1NC1CC1	.	20.0%	.	-7.9%	-3.2%	-1.4%
COc1ccc(OC)c(-c2c3c([nH]c(=S)c2C#N)CCCC3)c1	-11.0%	?	.	-1.5%	-9.1%	.
COCc1cc(C)nc(OCC(=O)N/N=C/c2ccccc2O)c1C#N	11.2µM*	-101.9%	.	-2.5%	2.5%	.
O=[N+]([O-])c1ccc(O)c(-c2nc(-c3ccccc3)c(-c3cccs3)[nH]2)c1	7.94µM*	-57.1%	-28.6	10.5%	?	-18.2%
C=CCCC(=O)Nc1nc(C)c(-c2csc(Nc3ccccc3OC)n2)s1	17.8µM*	-93.1%	-11.7	10.9%	-10.2%	-19.2%
CCN(CC)CCCC(C)n1c(-c2ccccc2)nc2c(N(CCOC)CCOC)nc(C)nc21 (stereo not given)	.	-78.0%	.	1.0%	?	?
NC[C@@H]1O[C@@H](O[C@H]2[C@H](O)[C@@H](O[C@@H]3O[C@@H](CO)[C@H](O)[C@@H](N)[C@@H]3O)[C@H](N)C[C@@H]2N)[C@@H](O)[C@H](O)[C@H]1O	.	?	.	8.7%	16.4%	-16.5%
CCN(CC)S(=O)(=O)c1cccc(C(=O)OCC(=O)Nc2ccc3c(c2)c2ccccc2n3CC)c1	31.3%	16.9%[10 µM]	22.2	-4.7%	22.4µM*	-25.8%
COc1cc(OC)cc(C(=O)Oc2c(CN3CCOCC3)cc(Cl)c3cccnc23)c1	4.47µM*	-75.6%[10 µM]	.	6.9%	?	.
CC(C)(C)c1cc[n+](C2=C([O-])c3ccccc3C(=O)/C2=N\S(=O)(=O)c2cccs2)cc1	-6.6%[9.22 µM]	-13.6%[10 µM]	.	22.1%	.	.
COC(=O)c1c(-c2cccc(C)c2)csc1NC(=O)C1CCCO1 (stereo not given)	-18.5%	?	.	15.8%	?	.
O=c1cc(O)c2c(=O)n(-c3ccccc3)c3c(c2o1)CCCCC3	22.4%	2.4%[10 µM]	-6.5	-12.3%	-6.0%	-14.6%
O=C(COC(=O)[C@H](Cc1ccccc1)NC(=O)c1ccco1)NC(c1ccccc1)c1ccccc1	-13.8%	-1.6%	?	1.7%	1.3%	-5.1%
CN(C)/C=N/c1sc2c(c1C#N)CCCC2	-16.8%	17.4%	.	-8.2%	2µM*	.
Cc1nc(SCC(=O)Nc2c(C)n(C)n(-c3ccccc3)c2=O)n[nH]1	8.3%	-2.4%[10 µM]	?	7.0%	14.1µM*	-14.9%
O=C(CN1CCN(C(=O)c2ccco2)CC1)N1CCc2[nH]c3ccccc3c2C1	0.0%[9.22 µM]	-13.3%[10 µM]	.	-2.7%	10µM*	.
CCCc1c(O)nc(SC2CC(=O)N(c3ccc(OC)cc3)C2=O)[nH]c1=O (stereo not given)	-19.7%[9.22 µM]	-2.0%[10 µM]	.	6.4%	.	.
Cc1csc(C(=O)O)c1-n1cccc1	6.3%	-4.9%[10 µM]	?	-5.0%	-6.1%	-4.9%
O=C(/C=C/c1ccccc1)NC(=S)N1CCSCC1	17.7%[9.22 µM]	12.4%[10 µM]	.	15.9%	3.5%	.
O=C(CN1C(=O)CCC1=O)NCC12CC3CC(CC(C3)C1)C2	29.0%	-4.2%	22.3	-5.5%	1.12µM*	-5.2%
CCOC(=O)CC(NC(=O)c1cc2cccc(OC)c2oc1=O)c1cccc([N+](=O)[O-])c1 (stereo not given)	23.5%	4.6%[10 µM]	0.7	-3.9%	22.4µM*	?
SMILES	HttQ103 aggreg	HTT cytoprotect	PNC assembly inh	GoLoco inh red	ALDH1A1 block	HPGD block
Cc1ccc(S(=O)(=O)NCc2ccco2)cc1C(N)=O	5.1%	-0.4%	.	14.4%	2.5%	.
CN(C)c1ccc(C=C2C(=O)OC(C)(C)OC2=O)cc1	7.7%	-25.5%	.	212.2%	0.794µM*	.
CC1CCN(S(=O)(=O)c2ccc3c(c2)oc(=O)n3CC(=O)NCc2ccc3c(c2)OCO3)CC1	8.91µM*	-2.1%	-9.8	1.2%	-9.5%	-11.4%
COc1ccc(OCCSc2nnc(C(C)NC(=O)c3ccccc3F)n2C)cc1 (stereo not given)	5.1%	1.9%[10 µM]	.	-1.2%	2.1%	.
Cc1sc(NC(=O)Nc2ccccc2)c(C(N)=O)c1C	-5.0%[9.22 µM]	-1.4%[10 µM]	.	3.1%	12.6µM*	.
COC(=O)Cn1c(C(=O)N2CCCC2)cc2c1C[C@H]1CN(C(=O)c3ccccc3)[C@@](Cc3ccccc3)(C(=O)OC)[C@@H]21	.	5.2%	.	-6.4%	-7.5%	-2.4%
COCCNc1cc(C)nc2cc(-c3ccc(C)cc3)nn12	0.8%	-125.7%	.	12.7%	?	.
CCN(CC)C(=S)SCC(=O)NC12CC3CC(CC(C3)C1)C2	?	-1.1%[10 µM]	5.1	-16.3%	4.47µM*	14.1µM*
CCCNS(=O)(=O)c1ccc(OCC(=O)Nc2ccc3c(c2)OCO3)cc1	-22.9%[9.22 µM]	-13.6%[10 µM]	.	11.1%	?	.
N.N.N.N.N.N.N.N.N.N.N.N.N.N.O.O.[Ru].[Ru].[Ru]	.	-33.8%[1.9 µM]	.	.	.	.
CCOC(=O)c1c(Nc2ccccc2N)cc(C)nc1C	-7.4%	-6.1%[0.074 µM]	-106.5*	-4.4%	12.0%	-5.7%
CCOCCSc1nc2c(c(=O)[nH]c(=O)n2C)n1CCCc1ccccc1	17.2%	-25.4%	-25.4	8.9%	-2.2%	-17.4%
CCOc1ccccc1N1C(=O)c2ccc(C(=O)Nc3cccnc3)cc2C1=O	-2.4%	19.8%[10 µM]	0.4	5.8%	-9.7%	-16.7%
Cc1cccn2c(=O)c(/C=C(\C#N)C(=O)NC3CCS(=O)(=O)C3)c(N3CCC(C(N)=O)CC3)nc12 (stereo not given)	-4.1%	1.8%[10 µM]	-24.7	-0.3%	4.5%	?
Cc1cc(C)nc(SCc2nnc(SCC(=O)Nc3nccs3)n2C)n1	-2.3%	7.7%[10 µM]	-100.0*	4.4%	6.7%	-16.6%
Cc1ccccc1NC(=O)c1cc(S(=O)(=O)N2CCCCC2)cs1	-56.1%	-14.1%	-6.1	7.3%	?	-15.4%
Cc1ccccc1Nc1oc(-c2ccccc2)nc1-c1cccs1	.	-14.8%	.	44.2%	1.2%	-12.4%
CCCCn1c(N)c(N(CC)C(=O)CSc2nnnn2-c2cc(C)ccc2C)c(=O)[nH]c1=O	12.2%	-34.0%	.	0.4%	11.2µM*	.
Cc1ccccc1NC(=O)CNc1ccc(Cl)c(C(F)(F)F)c1	4.0%	5.3%[10 µM]	?	.	?	.
COc1ccc2cc(C(N)=O)c(=Nc3ccccc3)oc2c1	-18.0%	-1.3%	.	1.3%	-2.4%	.
CCn1c(SCc2ccccc2Cl)nc2nc3c(cc2c1=O)CCCC3	?	-3.7%[10 µM]	5.7	0.6%	15.8µM*	-13.5%
